G9a block = qHTS Assay for Inhibitors of Histone Lysine Methyltransferase G9a; Potency, µM (doses to about 102 µM), for inactives: top-dose activity, negative = inhibition, actives largely listed as inhibitors; AID 504332, 2011; G9a H3K9 monomethylation, AlphaScreen, 2 h; 350,000 compounds, 8.8% hits; Histone-lysine N-methyltransferase EHMT2 (Homo sapiens), Q96KQ7; further: on the % scale 0 is the no-effect control and ±100 the full control effect; nearly all actives have a fitted effect of over 75% in size
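AlphaScreen detection with an anti-monomethyl H3K9 antibody quantified product after a 2 h room-temperature reaction containing 500 nM biotinylated H3K9 peptide, 20 µM SAM and 20 nM enzyme, which had been preincubated 15 min with compound.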
HP1b binding inh = HTS for Inhibitors of HP1-beta Chromodomain Interactions with Methylated Histone Tails; 390,000 compounds, 0.56% hits; Chromobox protein homolog 1 (Homo sapiens), P83916; Potency, µM (titrated, usually from 114 µM), for the others: at the top dose activity change, negative = inhibition, actives largely listed as inhibitors; AlphaScreen HP1-beta / biotin-H3K9me3 peptide binding; further: nearly all actives have a fitted effect of over 70% in size
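AlphaScreen: HP1-beta (50 nM) preformed 30 min with biotin-H3(1-18)K9me3 peptide (50 nM) in PBS pH 7.4, 0.01% Tween-20. Compound added for 30 min at RT, then streptavidin donor/nickel chelate acceptor beads (10 ug/mL) for 30 min.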
BAZ2B inh = qHTS Assay for Inhibitors of BAZ2B | Bromodomain adjacent to zinc finger domain protein 2B (Homo sapiens), Q9UIF8 | AlphaScreen BAZ2B-H3K14Ac peptide displacement | Potency, µM (series often up to 114 µM), for inactives: at the top dose activity change, negative = inhibition, actives largely listed as inhibitors | 360,000 compounds, 4.4% hits | AID 504333, 2011; further: on the % scale 0 is the no-effect control and ±100 the full control effect; nearly all actives have a fitted effect of over 60% in size
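BAZ2B 50 nM plus b-H3(5-23)K14Ac 50 nM, PBS pH 7.4/0.01% Tween-20, 30 min RT; compound added (max 110 uM), 30 min RT; streptavidin donor/Ni-chelate acceptor beads 10 ug/mL final, 20 min dark; AlphaScreen read.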
JMJD2A Tudor inh = qHTS Assay for Inhibitors of JMJD2A-Tudor Domain; 390,000 compounds, 4.4% hits; AlphaScreen JMJD2A-Tudor / H3K4me3 peptide binding; Potency, µM (top dose mostly 114 µM), inactives show top-dose activity change, negative = inhibition, usual class: inhibitors; AID 504339, 2011; Lysine-specific demethylase 4A (Homo sapiens), O75164; further: on the % scale 0 is the no-effect control and ±100 the full control effect; nearly all actives have a fitted effect of over 50% in size
L3MBTL1 block = qHTS Assay for the Inhibitors of L3MBTL1; AlphaScreen L3MBTL1–H3K9me1 peptide binding; Potency, µM (doses to about 57.1 µM), for the others: at the highest dose activity, negative = inhibition, hits mostly inhibitors; 230,000 compounds, 0.66% hits; further: on the % scale 0 is the no-effect control and ±100 the full control effect; nearly all actives have a fitted effect of over 60% in size
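L3MBTL1 (50 nM) pre-complexed 30 min with biotinylated H3(1-15)K9me1 peptide (75 nM), then compounds added for 30 min at room temperature; AlphaScreen streptavidin donor/nickel chelate acceptor beads (10 ug/mL final) read after 30 min dark incubation.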
Starred values were filed as active, the others as inactive; ? = inconclusive; nt = no result given; [ ] = dose if it differs, or a comment. Shown are actives, neighbours in structure and some others; about 11% of the full set was active somewhere. The call rests on the fitted dose curve; in most records, active means well fitted inhibition curve with a large enough effect; inconclusive means small, poorly fitted or top-dose-only effect; inactive means no such curve, though single readings can be large or run the other way. Potency means the concentration at half of the fitted maximal effect.

SMILES	G9a block	HP1b binding inh	BAZ2B inh	JMJD2A Tudor inh	L3MBTL1 block
Cc1cccc(Nc2nc(N)c([N+](=O)[O-])c(NCc3ccccc3)n2)c1	-8%[12.7 µM]	?	?	?	?
Cc1nnsc1C(=O)NNc1ccc(C(C)C)cc1	8.9µM*	6%	-14%	-12%	-2%
O=C(CSc1nnc(NC(=O)c2c(F)cccc2F)s1)NCc1ccco1	45µM*	19%	9%	-16%	-8%
O=C(CN1C(=O)CCSc2ccc(S(=O)(=O)N3CCOCC3)cc21)Nc1ccccc1Cl	-9%[59 µM]	7%	?	-32%	nt
CCOC(=O)c1cc2c(=O)n3ccccc3nc2n(Cc2ccco2)c1=NC(=O)c1ccc(C)c(C)c1	-3%[59 µM]	25%	3%	6%	nt
Cc1nn(C)cc1S(=O)(=O)N1CCCCC1C (configuration not stated)	4%	30%	-4%	-8%	nt
CCOc1nc(Nc2ccc(F)cc2)nc(N2CCN(c3ccc(OC)cc3)CC2)n1	?	-6%	-35%	-24%	nt
O=C(NC(=S)NCc1cccnc1)c1cc(Br)ccc1Cl	24%[12.7 µM]	43%	-10%	-6%	nt
O=c1c(-c2ccc(Cl)cc2)nc2cnc(N3CCNCC3)nc2n1-c1ccccc1	-1%[0.501 µM]	nt	nt	nt	nt
CCc1cccc2sc(N3CCN(C(=O)c4ccc([N+](=O)[O-])o4)CC3)nc12	32µM*	?	?	22µM*	-20%
COc1cc(/C=C/c2cc[n+](C)cc2)ccc1OCC(=O)Nc1ccccc1	13µM*	14%	-21%	-9%	nt
O=C1c2ccccc2S(=O)(=O)N1CCS(=O)(=O)c1ccc(F)cc1	30%	33%	-12%	-10%	nt
COc1ccccc1NC(=O)c1ccc(NC(=O)CSc2nncn2C)cc1	11µM*	45%	0%	-11%	-7%
COc1ccc(OCC(=O)Nc2cc(-c3nc4ccccc4o3)ccc2Cl)cc1	3%[59 µM]	43%	-18%	-10%	nt
O=C(O)c1ccc(Cn2cc(/C=C\[N+](=O)[O-])c3ccccc32)o1	40µM*	6%	?	-24%	-19%
O=C(NCCNCc1ccc(F)cc1)c1ccco1	7.9µM*	?	50µM*	3.5µM*	nt
Cc1cc(C)cc(Oc2c(C(F)(F)F)oc3cc(OCC(=O)NC4CCCCC4)ccc3c2=O)c1	-4%[59 µM]	44%	2%	-14%	nt
COCCCNC(=O)c1ccc2c(c1)NC(=O)C(C(C)C)N2 (configuration not stated)	3%[59 µM]	20%	2%	-14%	nt
CC1(C)Cc2c(C#N)c(N3CCN(C(=O)c4ccccc4Cl)CC3)nc(-c3ccco3)c2CS1	nt	-14%	40µM*	?	?
COC(=O)c1ccccc1NC(=S)N1CCN(c2ccc(OC)cc2)CC1	?	38%	nt	56µM*	nt
COc1cc2nc(C3CCC3)nc(N3CCN(c4ccccn4)CC3)c2cc1OC	50µM*	-16%	50µM*	?	-14%
COc1ccc(-c2nc(C#N)c(N3CCC(C)CC3)o2)cc1	14µM*	-21%	5µM*	?	nt
C[C@]12c3[nH]c4cc(-c5ccco5)ccc4c3CCN1C(=O)[C@@H](CC(=O)NCc1ccco1)C[C@@H]2C(=O)N1CCOCC1	nt	-12%	nt	?	-3%
COc1ccccc1-n1c(SCC(=O)Nc2ccc(F)cc2)nc2c(c1=O)SCC2	50µM*	19%	-29%	-19%	-2%
CC(=O)OCC(NC(=O)C1CCCN1C(=O)OC(C)(C)C)C1OC(n2cc(F)c(=O)[nH]c2=O)C(OC(C)=O)C1OC(C)=O (configuration not stated)	nt	20%	nt	-19%	nt

Source: PubChem BioAssay (National Center for Advancing Translational Sciences (NCATS))
